Results reported in PubChem BioAssay (Tox21).
Inconclusive results are not listed. Activity calls are given as the source filed them. The call rests on the fitted dose curve.

What follows are compounds tested against Acetylcholinesterase (Homo sapiens) (UniProt P22303) (assay: Acetylcholinesterase (AChE) small molecule antagonists: colormetric cell-based qHTS assay (AID 1347395; further: nearly all actives have a fitted effect of over 30% in size)). Settings: SH-SY5Y cells AChE activity, colorimetric (Ellman); series mostly up to 115 µM; activity, negative = inhibition: at the top concentration.
Sequence of Acetylcholinesterase (Homo sapiens) (P22303 whole entry, looked up): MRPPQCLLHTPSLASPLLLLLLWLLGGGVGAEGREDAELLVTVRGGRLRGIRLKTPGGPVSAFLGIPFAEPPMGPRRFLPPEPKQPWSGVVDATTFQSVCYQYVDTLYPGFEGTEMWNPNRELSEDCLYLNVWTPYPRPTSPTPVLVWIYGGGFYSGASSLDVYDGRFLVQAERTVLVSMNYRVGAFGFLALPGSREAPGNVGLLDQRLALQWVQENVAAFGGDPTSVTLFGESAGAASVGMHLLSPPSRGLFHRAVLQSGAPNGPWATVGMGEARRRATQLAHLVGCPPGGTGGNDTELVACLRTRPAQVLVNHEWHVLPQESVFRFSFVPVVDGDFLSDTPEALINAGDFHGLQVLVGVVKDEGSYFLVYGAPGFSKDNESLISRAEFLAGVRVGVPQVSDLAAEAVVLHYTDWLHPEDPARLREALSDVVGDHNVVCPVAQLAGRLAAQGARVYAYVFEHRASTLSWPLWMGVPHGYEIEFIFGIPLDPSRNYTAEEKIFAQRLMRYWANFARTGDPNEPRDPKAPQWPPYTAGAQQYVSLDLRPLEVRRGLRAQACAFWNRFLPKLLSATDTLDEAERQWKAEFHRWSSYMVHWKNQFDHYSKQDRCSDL
How it was run: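 Colorimetric readout: DTNB quantifies thiocholine from acetylthiocholine hydrolysed by endogenous AChE of SH-SY5Y cells (2,000/well, plated overnight). Compound pretreatment 30 min, substrate incubation 90 min, both 37 C.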
On the % scale 0 is the no-effect control and ±100 the full control effect; potency means the concentration at half of the fitted maximal effect.

SMILES	activity, negative = inhibition	Potency	outcome
CCCCNC(=S)NCCCC	0.0422% (inactive)		
CCCC/C=C/CCCCO	0.186% (inactive)		
COCC(C)N (stereo not given)		inactive	
Clc1ccccc1C(c1ccccc1)(c1ccccc1)n1ccnc1		inactive	
Cc1[nH]nc2c1N=C(c1ccccc1Cl)c1cc([N+](=O)[O-])ccc1N2	-5.25% (inactive)		
COc1cccc(N(C)C(=S)Oc2ccc3c(c2)CCCC3)n1	0.589% [at 52.9 µM] (inactive)		
CCc1nccnc1CC	2.95% [at 23.6 µM] (inactive)		
O=C(NCc1ncc(C(F)(F)F)cc1Cl)c1c(Cl)cccc1Cl	-0.0969% (inactive)		
C=CCn1c(=O)n([C@@H]2O[C@H](CO)[C@@H](O)[C@H]2O)c2nc(N)[nH]c(=O)c21	-1.01% [at 52.9 µM] (inactive)		
CCCCCCCCC(=O)OCC	1.06% (inactive)		
Cc1cccc(Nc2ccncc2S(=O)(=O)NC(=O)NC(C)C)c1	-0.757% [at 52.9 µM] (inactive)		
Cn1nnc2c(C(N)=O)ncn2c1=O	3.87% [at 52.9 µM] (inactive)		
CCCCCCS	0.0868% (inactive)		
Cc1cc(C)c(/C=C2\C(=O)Nc3ccccc32)[nH]1	-0.182% [at 52.9 µM] (inactive)		
O=C1OCc2ccccc21	2.75% (inactive)		
COc1ccc(-c2cc(C(F)F)nn2-c2ccc(S(N)(=O)=O)cc2)cc1F	-9.79% [at 52.9 µM] (inactive)		
CCCCCCCC(=O)OCC(O)CO (stereo not given)		inactive	
CNC(=O)Nc1ccc(Cl)c(Cl)c1	8.87% (inactive)		
CC(C)OC(=O)C(C)(C)Oc1ccc(C(=O)c2ccc(Cl)cc2)cc1		inactive	
N#Cc1ccccc1O	3.36% (inactive)		

SMILES	activity, negative = inhibition	Potency	outcome
CCCCCCCCCCC	-5.73% (inactive)		
NC(=S)Nc1cccc2ccccc12	-0.35% [at 10.5 µM] (inactive)		
CCCCCCCC(C)=O	-0.257% (inactive)		
Cc1cccc(C)c1NC(=O)CN1CCN(CCCC(c2ccc(F)cc2)c2ccc(F)cc2)CC1	0.552% [at 52.9 µM] (inactive)		
CCN=C1C=CC(=C(c2ccc(N(CC)CC)cc2)c2ccc(N(CC)CC)cc2)c2ccccc21		62.9 µM (active)	
O=C(CC(C(=O)OC1CCCCC1)S(=O)(=O)O)OC1CCCCC1 (stereo not given)		inactive	
CC(C)(C)c1n[nH]c(=S)n(N)c1=O	0.452% (inactive)		
CCOC(N)=O		inactive	
Cc1ccc(S(=O)(=O)NC(=O)NC2CCCCC2)cc1	1.79% [at 52.9 µM] (inactive)		
CC/C=C\C#N	3.64% (inactive)		
[Na+]		inactive	
CC1=CC(C)C(C=O)C(C)C1 (stereo not given)	0.372% (inactive)		
C/C=C(\C)C(=O)OC/C=C(\C)CCC=C(C)C	3.59% (inactive)		
CC(=O)Nc1c(I)cc(I)c(C(=O)O)c1I	9.02% [at 52.9 µM] (inactive)		
CC(C)(C)c1cc(/C=C2\SC(=N)NC2=O)cc(C(C)(C)C)c1O			inactive
Cc1cccc(OCCOc2cccc(C)c2)c1	3.67% (inactive)		
O=C(NCCCN1CCOCC1)c1ccc(Cl)cc1	0.604% [at 52.9 µM] (inactive)		
O=C(O)c1cc(O)c(O)c(O)c1		inactive	
C=CC(=O)OCCCCCCCC	0.435% (inactive)		
CCCCCC[C@@H](CCC)C(=O)O	0.44% [at 52.9 µM] (inactive)		

What follows are compounds tested against Acetylcholinesterase (Homo sapiens) (UniProt P22303) (assay: Acetylcholinesterase (AChE) small molecule antagonists: enzyme-based qHTS assay (AID 1347397; further: nearly all actives have a fitted effect of over 55% in size)). Settings: Potency: AChE enzyme activity inhibition; outcome: AChE enzyme activity inhibition; series mostly up to 115 µM; activity change, negative = inhibition: at the top concentration.
How it was run: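 Colorimetric DTNB readout of acetylthiocholine hydrolysis, 10 min at room temperature, after 30 min room-temperature exposure of 50 mU/mL recombinant human enzyme to compound; DMSO vehicle control.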

SMILES	activity change, negative = inhibition	Potency	outcome
CCCCNC(=S)NCCCC	2.25% (inactive)		
CCCC/C=C/CCCCO	0.386% (inactive)		
COCC(C)N (stereo not given)		inactive	
Clc1ccccc1C(c1ccccc1)(c1ccccc1)n1ccnc1		inactive	
Cc1[nH]nc2c1N=C(c1ccccc1Cl)c1cc([N+](=O)[O-])ccc1N2	9.97% (inactive)		
COc1cccc(N(C)C(=S)Oc2ccc3c(c2)CCCC3)n1	-0.405% [at 53 µM] (inactive)		
CCc1nccnc1CC	-0.515% [at 23.6 µM] (inactive)		
O=C(NCc1ncc(C(F)(F)F)cc1Cl)c1c(Cl)cccc1Cl	-0.265% (inactive)		
C=CCn1c(=O)n([C@@H]2O[C@H](CO)[C@@H](O)[C@H]2O)c2nc(N)[nH]c(=O)c21	0.405% [at 53 µM] (inactive)		
CCCCCCCCC(=O)OCC	0.619% (inactive)		
Cc1cccc(Nc2ccncc2S(=O)(=O)NC(=O)NC(C)C)c1	0.619% [at 53 µM] (inactive)		
Cn1nnc2c(C(N)=O)ncn2c1=O	0% [at 53 µM] (inactive)		
CCCCCCS	-2.45% (inactive)		
Cc1cc(C)c(/C=C2\C(=O)Nc3ccccc32)[nH]1	0.139% [at 53 µM] (inactive)		
O=C1OCc2ccccc21	0.003% (inactive)		
COc1ccc(-c2cc(C(F)F)nn2-c2ccc(S(N)(=O)=O)cc2)cc1F	-3.42% [at 53 µM] (inactive)		
CCCCCCCC(=O)OCC(O)CO (stereo not given)		inactive	
CNC(=O)Nc1ccc(Cl)c(Cl)c1	2.9% (inactive)		
CC(C)OC(=O)C(C)(C)Oc1ccc(C(=O)c2ccc(Cl)cc2)cc1		inactive	
N#Cc1ccccc1O	-0.81% (inactive)		

SMILES	activity change, negative = inhibition	Potency	outcome
CCCCCCCCCCC	-0.369% (inactive)		
NC(=S)Nc1cccc2ccccc12	-0.679% [at 10.5 µM] (inactive)		
CCCCCCCC(C)=O	-0.0061% (inactive)		
Cc1cccc(C)c1NC(=O)CN1CCN(CCCC(c2ccc(F)cc2)c2ccc(F)cc2)CC1	-8.47% [at 53 µM] (inactive)		
CCN=C1C=CC(=C(c2ccc(N(CC)CC)cc2)c2ccc(N(CC)CC)cc2)c2ccccc21		19.9 µM (active)	
O=C(CC(C(=O)OC1CCCCC1)S(=O)(=O)O)OC1CCCCC1 (stereo not given)		inactive	
CC(C)(C)c1n[nH]c(=S)n(N)c1=O	-0.387% (inactive)		
CCOC(N)=O		inactive	
Cc1ccc(S(=O)(=O)NC(=O)NC2CCCCC2)cc1	0.139% [at 53 µM] (inactive)		
CC/C=C\C#N	1.47% (inactive)		
[Na+]		inactive	
CC1=CC(C)C(C=O)C(C)C1 (stereo not given)	-0.516% (inactive)		
C/C=C(\C)C(=O)OC/C=C(\C)CCC=C(C)C	0.0023% (inactive)		
CC(=O)Nc1c(I)cc(I)c(C(=O)O)c1I	-0.133% [at 53 µM] (inactive)		
CC(C)(C)c1cc(/C=C2\SC(=N)NC2=O)cc(C(C)(C)C)c1O			inactive
Cc1cccc(OCCOc2cccc(C)c2)c1	-1.79% (inactive)		
O=C(NCCCN1CCOCC1)c1ccc(Cl)cc1	-0.0051% [at 53 µM] (inactive)		
O=C(O)c1cc(O)c(O)c(O)c1		inactive	
C=CC(=O)OCCCCCCCC	0.206% (inactive)		
CCCCCC[C@@H](CCC)C(=O)O	-0.243% [at 53 µM] (inactive)		
